Calb FLC – C. albicans growth inhibition with fluconazole, primary screen, CaCi-2 strain, Alamar Blue fluorescence | C. albicans CaCi-2 (fluconazole-resistant clinical isolate) + fluconazole, 48 h | growth inhibition, % (concentration not given with the values) | 300,000 tested, 0.57% active | AID 1979, 2009;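 active = growth inhibition above about 58% in most replicates, limit read from the data, passing the limit was not always enough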;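 also: all wells also contain fluconazole at 8 µg/ml as a sub-toxic cotreatment; 0% = median of DMSO wells and 100% = median of geldanamycin control wells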
PP1 inh – PP1-alpha phosphatase inhibitors, primary screen, counter-screen for PP5 inhibitor project, biochemical, fluorescence, OMFP substrate, single point; 320,000 tested, 0.9% active; purified PP1alpha; Serine/threonine-protein phosphatase PP1-alpha catalytic subunit (Homo sapiens), P62136; AID 2235, 2010; inhibition, % at 6.7 µM;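 active = inhibition above the mean inhibition of all tested compounds plus 3 SD, computed separately for each screening campaign, cut at about 15% in these data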
PP5 primary – PP5 phosphatase inhibitors, primary screen, biochemical, fluorescence | AID 1987, 2009 | inhibition, % at 6.7 µM | purified PP5c, OMFP substrate fluorescence | 320,000 tested, 0.18% active;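 active = inhibition above the campaign's mean inhibition across all tested compounds plus 3 SD, cut at about 9.5% in these data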;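 also: 0% = DMSO only and 100% = 100 µM cantharidin control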
Target sequence (P53041 whole entry, looked up): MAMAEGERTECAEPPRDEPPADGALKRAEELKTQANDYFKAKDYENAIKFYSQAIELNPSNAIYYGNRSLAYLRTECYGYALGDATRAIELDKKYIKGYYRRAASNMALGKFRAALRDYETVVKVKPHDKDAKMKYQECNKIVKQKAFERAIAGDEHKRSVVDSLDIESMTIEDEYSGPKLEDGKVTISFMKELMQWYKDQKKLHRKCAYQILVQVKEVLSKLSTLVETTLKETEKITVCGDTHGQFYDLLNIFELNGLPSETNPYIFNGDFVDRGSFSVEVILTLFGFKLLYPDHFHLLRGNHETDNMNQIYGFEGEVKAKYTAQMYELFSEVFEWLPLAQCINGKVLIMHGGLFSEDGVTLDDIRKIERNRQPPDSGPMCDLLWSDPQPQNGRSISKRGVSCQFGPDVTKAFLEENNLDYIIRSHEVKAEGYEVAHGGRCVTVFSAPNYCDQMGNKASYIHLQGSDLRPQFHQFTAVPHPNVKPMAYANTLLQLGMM
ALR inh – inhibitors of human ALR sulfhydryl oxidase, primary screen, biochemical, H2O2 detection, HRP-luminol luminescence, single point | 290,000 tested, 3.8% active | inhibition, % (concentration not given with the values) | purified ALR, DTT oxidation | FAD-linked sulfhydryl oxidase ALR (Homo sapiens), P55789;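 active = mean replicate inhibition above about 79%, with every replicate also reaching it, limit read from the data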
CSC inhib – cancer stem cell viability inhibitors, primary screen, luminescence; inhibition, % at 7.5 µM; AID 2717, 2010; 300,000 tested, 1.1% active; cancer stem cell-like cells viability; in the data active = inhibition above about 75%; tested in HMLE shEcad cells
PP1 confirm – PP1 phosphatase inhibitors, confirmation, biochemical, fluorescence, OMFP substrate, triplicate; shares compounds with PP1 inh; inhibition, % at 6.7 µM; 1,900 tested, 52% active; purified PP1alpha;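 active = mean PP1 inhibition above a set limit taken from the earlier primary screen, cut at about 15% in these data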
PP5 inh counter – PP5 phosphatase inhibition by PP1 hits, confirmation, counter-screen for PP1 inhibitor project, biochemical, fluorescence, triplicate; shares compounds with PP1 inh; purified PP5c, OMFP fluorescence; inhibition, % at 6.7 µM; 1,900 tested, 4% active; AID 2360, 2010;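 active = mean PP5 inhibition over triplicate wells above about 9.5% taken from the earlier PP1 screen, limit read from the data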
* = called active by the depositor; ? = inconclusive; / = not tested or not shown. Compounds with a hit are over-represented: about 5.4% of the library has one in this group of screens.

SMILES	Calb FLC	PP1 inh	PP5 primary	ALR inh	CSC inhib	PP1 confirm	PP5 inh counter
CCOc1ccccc1NC(=O)COC(=O)Cc1ccc(-c2ccccc2)cc1	20	21*	3	-2	3	16*	-3
COc1ccc(CN2C(=O)NC3(CCCCC3)C2=O)cc1F	-30	1	1	-22	-15	/	/
O=S(=O)(Nc1cccc2ccccc12)c1cccs1	66	1	1	16	0	/	/
NNc1nc2ccccc2nc1C(F)(F)F	-7	1	1	-3	-24	/	/
CCC(/C=N/NC(=O)c1ccccc1F)CC	20	-4	-1	-2	-4	/	/
CCOC(=O)c1c(C)n(-c2ccc(C)cc2)c2c(C(C(C)=O)C(=O)O)c(Br)c(O)c(O)c12 (stereo not drawn)	28	5	2	17	17	/	/
Cc1cc(NC(=O)CSc2nc3ccccc3s2)no1	/	2	1	-9	-4	/	/
Cc1cccc(C)c1-n1cccc1/C=C1\SC(=S)N(c2cccc(C(=O)O)c2)C1=O	60	22*	4	5	31	23*	4
Cc1ccc(-n2nc3ccc(NC(=O)/C=C/c4ccco4)cc3n2)cc1	-5	19*	0	3	11	9	-2
C#CCOCCOCCOCCNc1nc(N2CCN(C(=O)[C@H]([C@@H](C)CC)n3cc([C@@H](N)Cc4ccc(O)cc4)nn3)CC2)nc(N2CCN(C(=O)[C@H](Cc3cc4ccccc4[nH]3)n3cc([C@@H](N)CC(C)C)nn3)CC2)n1	/	28*	0	-9	6	-13	-4
COC(=O)[C@H](C)NC(=O)c1cc2c(cn1)[nH]c1ccccc12	-2	-4	-2	-16	8	/	/
N#Cc1ccc(-c2nc3ccccc3c(=O)n2O)cc1	-6	-2	2	-2	12	/	/
O=S(=O)(NCC(c1ccco1)N1CCN(c2ccccc2)CC1)c1ccc(F)cc1 (stereo not drawn)	4	3	0	16	/	/	/
N#CNC(=Nc1ccccc1)SCc1ccc(C(=O)O)cc1	8	-5	1	-3	-2	/	/
COc1cc(/C=C/c2ccc3cccc(O)c3n2)cc(Cl)c1OC	-2	18*	0	-20	91*	26*	1
CCCCCCSc1cccc(-c2nc3cc(C)ccn3c2NC2CCCCC2)c1	2	19*	4	/	83*	4	0
CCOC(=O)c1cc(-c2csc(-c3ccc(C(F)(F)F)cc3)n2)on1	6	-1	0	-16	-6	/	/
Nc1cccc(Nc2nc(OC(C(F)(F)F)C(F)(F)F)nc(OC(C(F)(F)F)C(F)(F)F)n2)c1	4	18*	19*	0	-3	16*	15*
COc1ccc(OC)c(Nc2cc3ccccc3c(=O)[nH]2)c1	17	1	9	31	7	/	/
O=C(O)c1cc(-c2ccc(N3CCOCC3)cc2)nn1-c1ccc(F)cc1F	9	24*	2	14	-3	27*	-3
Cc1cccc(C)c1Nc1c(-c2ccccn2)nc2ccccn12	-15	28*	2	94*	39	5	0
O=C(NCCN1C(=O)S/C(=C/c2cccnc2)C1=O)C1CC(=O)N(Cc2ccccc2)C1 (stereo not drawn)	8	0	-6	-4	0	/	/
O=C(Nc1ccccc1C(=O)Nc1ccc2c(c1)OCO2)c1ccco1	13	4	3	-5	3	/	/
Cc1ccc(-c2cc(N)n(-c3ccccc3)n2)cc1	-16	5	1	/	13	/	/
Cc1cccc(NC(=O)CN2C(=O)N/C(=C/c3ccc(C)s3)C2=O)c1	10	21*	1	11	-8	6	-6
SMILES	Calb FLC	PP1 inh	PP5 primary	ALR inh	CSC inhib	PP1 confirm	PP5 inh counter
O=c1/c(=C\c2cc([N+](=O)[O-])cc([N+](=O)[O-])c2O)sc2nc3ccccc3n12	/	18*	0	-21	12	26*	3
CC1Cc2ccccc2N1C(=O)COC(=O)Cn1cnc2ccccc2c1=O (stereo not drawn)	11	0	0	-2	2	/	/
CC1(OC(=O)c2cccs2)C(=O)C=C2C=C(c3ccc(C#N)cc3)OC=C2C1=O (stereo not drawn)	-4	21*	3	-6	-9	10	-1
CCCC(=O)NC(c1ccc(C(C)C)cc1)c1ccc2cccnc2c1O (stereo not drawn)	89*	26*	-2	-19	99*	23*	-1
CCOc1cc(C2Nc3cccc4cccc(c34)N2)ccc1O	16	24*	4	-15	-1	2	8
O=C(N/N=C/c1ccccn1)c1cc(-c2ccc3ccccc3c2)n[nH]1	?	28*	4	0	24	62*	6
O=C(c1ccc(Cl)c(Cl)c1)N1CCC(=O)N(C(COCc2cccc(Cl)c2)Cc2ccccc2)CC1 (stereo not drawn)	9	20*	4	-17	45	9	1
COc1ccc(/C=N/NC(=O)Cn2c(Cc3ccc(OC)c(OC)c3)nc3ccccc32)cc1OC	-1	-3	1	-14	0	/	/
O=[N+]([O-])c1cc(/C=N/n2c(-c3ccncc3)n[nH]c2=S)ccc1Cl	1	25*	1	-9	/	4	-2
O=C(NCCN1CCN(c2ccccc2)CC1)Nc1cccc(Cl)c1	-4	0	4	61	/	/	/
Cc1ccc(C)c(S(=O)(=O)N2CCN(c3nc(-c4cccnc4)nc4ccccc34)CC2)c1	/	19*	2	-2	/	18*	1
Cc1nnc2sc(-c3ccc(NC(=O)CSc4ccc(Cl)cc4)cc3)nn12	-2	18*	3	-6	47	5	1
COc1ccc2c(c1)CCC/C2=N\Nc1nc(C(=O)NN)cs1	-5	22*	2	6	/	9	-4
COc1cc(OC)c(OC)cc1CN1CCN(Cc2cccn2C)CC1	3	18*	-1	-14	-14	4	5
